# Screening data (PubChem)
# Most compounds without a hit are left out; they make up all but 13% or so of the library.
# USP7 block: inhibitors of human USP7 deubiquitinase; inhibition, % at 20 µM; Ubiquitin carboxyl-terminal hydrolase 7 (Homo sapiens), Q93009; purified USP7, Ub-rhodamine cleavage fluorescence; hit rate 0.3% among 47,000; AID 1645854, 2021
# USP10 inh: inhibitors of human USP10 deubiquitinase. Ubiquitin carboxyl-terminal hydrolase 10 (Homo sapiens), Q14694. purified USP10, Ub-rhodamine fluorescence, 60 min. inhibition, % at 20 µM. hit rate 1.1% among 47,000. AID 1645856, 2021
# UCHL1 block: inhibitors of human UCHL1 deubiquitinase | AID 1645859, 2021 | Ubiquitin carboxyl-terminal hydrolase isozyme L1 (Homo sapiens), P09936 | purified UCHL1, Ub-rhodamine cleavage fluorescence | hit rate 0.2% among 47,000 | inhibition, % at 20 µM
# USP17 block: inhibitors of human USP17 deubiquitinase; AID 1645855, 2021; inhibition, % at 50 µM; hit rate 6.5% among 47,000; Ubiquitin carboxyl-terminal hydrolase 17-like protein 5 (Homo sapiens), A8MUK1; purified USP17, Ub-rhodamine cleavage fluorescence, 3 h
# USP8 inh: inhibitors of human USP8 deubiquitinase; Ubiquitin carboxyl-terminal hydrolase 8 (Homo sapiens), P40818; purified USP8, Ub-rhodamine cleavage fluorescence, 30 min; inhibition, % at 20 µM; hit rate 4.2% among 47,000; AID 1645853, 2021
# USP30 block: inhibitors of human USP30 deubiquitinase | purified USP30, Ub-rhodamine cleavage fluorescence | inhibition, % at 25 µM | hit rate 5.3% among 47,000 | AID 1645860, 2021
# Target sequence (Q70CQ3 whole entry, looked up): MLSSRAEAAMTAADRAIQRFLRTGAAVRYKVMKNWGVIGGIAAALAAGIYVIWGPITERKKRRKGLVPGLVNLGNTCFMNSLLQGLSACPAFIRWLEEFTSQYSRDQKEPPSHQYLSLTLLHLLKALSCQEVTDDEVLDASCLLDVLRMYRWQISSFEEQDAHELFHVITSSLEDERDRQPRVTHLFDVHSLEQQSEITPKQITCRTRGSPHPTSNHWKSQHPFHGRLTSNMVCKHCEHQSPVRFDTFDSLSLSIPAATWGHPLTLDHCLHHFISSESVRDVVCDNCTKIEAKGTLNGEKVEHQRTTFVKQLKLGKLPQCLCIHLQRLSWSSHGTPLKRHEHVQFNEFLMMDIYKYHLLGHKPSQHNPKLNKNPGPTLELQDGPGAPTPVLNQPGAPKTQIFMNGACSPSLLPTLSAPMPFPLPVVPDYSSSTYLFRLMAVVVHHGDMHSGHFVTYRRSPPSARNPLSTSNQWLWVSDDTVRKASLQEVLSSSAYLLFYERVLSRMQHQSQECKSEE
# The depositor's hits bear a star; i = inactive; . = not tested or not shown. No stated cut-off is given here; in the data, active means inhibition above about 30%; inactive means the rest.
SMILES,USP7 block,USP10 inh,UCHL1 block,USP17 block,USP8 inh,USP30 block
CCOC(=O)C1CCCN(c2nc3c(-c4cccc(C(F)(F)F)c4)nnn3c3ccccc23)C1 (configuration not stated),5,1,2,13,11,9
O=S(=O)(c1ccccc1)c1cnc(-c2ccccc2)nc1Oc1ccc(F)cc1F,8,2,0,15,12,36*
COC(=O)c1ccc(Nc2c(C#N)cnc3ccc(Cl)cc23)cc1,9,20,6,17,20,33*
CCOCCCNC(=O)c1ccc(Cn2c(=O)[nH]c3cc(OCC)c(OCC)cc3c2=O)cc1,5,1,7,11,7,.
COc1ccc(NC(=O)c2cccnc2Nc2ccc(OC)cc2)cc1,3,2,2,2,-7,-12
Oc1ccc(-c2nnc(Nc3ccc(Cl)c(Cl)c3)c3ccccc23)cc1,10,21,6,49*,53*,-29
c1ccc2c(c1)CCN(Cc1nc(-c3ccc(N4CCOCC4)nc3)no1)C2,0,-6,3,-1,36*,-3
O=C(NCc1cccnc1)c1cnn2c3c(cnc12)CCCC3,-4,0,-3,-1,0,-11
Cc1cccc(NS(=O)(=O)c2cc3[nH]c4c(c3cc2C)C(=O)CC(C)(C)C4)c1,3,7,5,36*,2,20
CC(=O)N1CCc2cc(S(=O)(=O)NC(Cc3ccccc3)C(=O)Nc3cccnc3)ccc21 (configuration not stated),4,-2,1,3,5,17
NC(=O)c1cccc(NC2CCCCNC2=O)c1 (configuration not stated),0,-3,-4,0,-6,-9
COC(=O)c1cn(CC(=O)NCCOc2ccc(Cl)cc2)c2ccccc12,6,1,4,27,22,44*
Cc1cccc(NC(=O)C(Sc2ccc(NC(=O)c3ccccc3C(=O)O)cc2)c2ccccc2)c1 (configuration not stated),-6,13,-1,-23,-19,-38
O=C(CSc1n[nH]c(-c2ccccc2Cl)n1)Nc1ccc2c(c1)OCCO2,2,4,0,-5,-39,0
Cc1cc(NC(=O)CN2C(=O)C(=O)c3ccccc32)ccc1-n1ncnn1,-8,1,-2,6,32*,-12
O=S1(=O)CCN(Cc2cccnc2)c2c(F)nc(N3CCOCC3)c(F)c21,-1,2,5,54*,91*,-5
COc1cccc(OC)c1C(=O)Nc1ccccc1NC(=O)c1c(OC)cccc1OC,0,-1,0,-17,-39,-7
CCN(CCCNC(=O)CCc1nnc2n(Cc3ccccc3)c(=O)c3ccccc3n12)c1cccc(C)c1,-10,6,6,.,10,42*
O=C(c1csc2ccccc12)N1CCN(c2ccc(Cl)c(Cl)c2)CC1,-19,6,6,1,6,33*
Cc1ccc(C)c(Nc2cc(C)nc3nc(-c4ccco4)nn23)c1,4,-4,-25,58*,22,-15
Cc1ccccc1C(=O)Nc1cccc(SC(C(=O)Nc2ccc(O)c(C(=O)O)c2)c2ccccc2)c1 (configuration not stated),5,13,8,28,2,38*
COc1ccc(-n2nnc(C(=O)Nc3nc(C)c(C)s3)n2)cc1,7,-10,-2,48*,0,34*
COC(=O)c1ccccc1N/C=C/c1nccc2c1cnc1c(C#N)cnn12,1,-7,-8,16,23,-20
Cc1ccc(CC(=O)Nc2ccc3c(c2)CCC(=O)N3)cc1,-4,-5,-4,-9,-52,-29
COc1ccc2cc(C(C)C(=O)NCc3cccc(NS(N)(=O)=O)c3)ccc2c1 (configuration not stated),9,12,8,6,46*,42*
SMILES,USP7 block,USP10 inh,UCHL1 block,USP17 block,USP8 inh,USP30 block
Cc1ccc(NC(=O)Nc2ccccc2OCc2cc(=O)n3cc(C)ccc3n2)cc1,15,17,10,4,32*,-3
Cc1ccc(C)c(NC(=O)CSc2cc(N3CCCCC3)ncn2)c1,-2,1,0,11,0,41*
O=C(Cn1cnc(-c2noc(-c3cccc(F)c3)n2)c1)N1CCN(c2ccccc2)CC1,-3,5,0,-2,-1,8
O=C(Nc1ccccc1F)C1CCC(=O)N1S(=O)(=O)c1ccccc1 (configuration not stated),0,7,-4,-4,-9,-21
Cc1cccc(NC(=O)c2nc(N3CCSCC3)c3cnn(C)c3n2)c1,5,3,6,64*,4,19
O=C(Nc1ccc(-c2cn3ccsc3n2)cc1)c1ccc(Cl)c([N+](=O)[O-])c1,54*,67*,11,12,97*,82*
CSc1nnc(NC(=O)c2cc(-c3cc(Cl)ccc3O)n[nH]2)s1,12,18,3,19,24,23
CCOC(=O)c1ccc(NC(=O)CSc2nnc(CNC(=O)c3ccc(OC)cc3)o2)cc1,5,5,6,33*,0,35*
CC(=O)N1CCc2[nH]c3ccc(C(=O)NCCC4CCN(C(C)C)CC4)cc3c2C1,-1,-7,0,-1,1,-29
c1ccc(-c2nn3c(-c4ccco4)nnc3c3ccccc23)cc1,3,1,0,1,8,-2
O=C1CC(C(=O)Nc2ccc(Cl)cc2Cl)n2ncc(-c3ccccc3)c2N1 (configuration not stated),6,16,0,-7,-35,-10
COc1cc2c(cc1OC)C(COc1cc(C)cc(C)c1)NCC2 (configuration not stated),-9,-6,-12,1,65*,-204
CC(C)(C)c1cc(CCC(=O)Nc2c3c(nc4c2CCC4)CCCC3)cc(C(C)(C)C)c1O,5,-8,3,0,8,77*
O=C(Nc1ccc2c(c1)OCO2)C1CC(=O)N(CCc2ccccc2)C1 (configuration not stated),3,-2,4,44*,56*,6
CCCCNC(=O)CSc1nnc(-c2cc3ccccc3n2C)o1,5,12,4,56*,12,72*
O=S(=O)(Nc1ccccc1Cc1ccccc1)c1ccc(Cl)cc1,2,27,8,27,15,31*
